Assay results: article PMC7862700, “An all-to-all approach to the identification of sequence-specific readers for epigenetic DNA modifications on cytosine”

Experiments:
Experiment in all cases: DAPPL (digital affinity profiling via proximity ligation, sequencing); 10 mM Tris-HCl pH 7.5, 50 mM NaCl, 1 mM DTT, 4% glycerol, room temperature, 30 min; GST-TFs on glutathione beads, 16-mer random dsDNA library, 0.1% formaldehyde crosslink after washing; high values mean tight binding
[1] = biological target: T1, FLI1 (Homo sapiens, UniProt Q01543 1-452); conditions: protein: recombinant; tags: N-terminal GST; dsDNA, one strand shown
T1 sequence: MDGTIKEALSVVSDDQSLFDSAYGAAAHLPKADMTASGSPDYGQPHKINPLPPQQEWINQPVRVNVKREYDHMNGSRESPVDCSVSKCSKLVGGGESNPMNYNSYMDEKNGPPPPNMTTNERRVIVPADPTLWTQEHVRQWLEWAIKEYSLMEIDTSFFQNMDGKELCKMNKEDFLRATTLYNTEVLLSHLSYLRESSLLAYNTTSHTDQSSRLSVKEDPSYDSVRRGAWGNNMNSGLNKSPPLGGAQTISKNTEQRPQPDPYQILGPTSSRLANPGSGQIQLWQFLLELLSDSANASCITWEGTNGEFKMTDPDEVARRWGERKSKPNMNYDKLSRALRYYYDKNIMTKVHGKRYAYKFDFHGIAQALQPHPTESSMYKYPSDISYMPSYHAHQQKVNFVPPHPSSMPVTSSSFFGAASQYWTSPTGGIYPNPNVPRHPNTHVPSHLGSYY
Outline: (§1)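 After expression in yeast as GST fusions, human transcription factors were bound to glutathione beads, DNA-barcoded and mixed with a tag-only sample. The pools were incubated with 200 nmole of a 16-mer random double-stranded DNA library in Tris/NaCl/DTT/glycerol buffer (30 min, room temperature), washed and crosslinked with 0.1% formaldehyde. Proximity ligation with BsaI/T4 ligase ran for 1 h at 37 °C, before PCR amplification and sequencing on an Illumina NextSeq500. Binding signal is a hexamer's read frequency for a factor divided by its frequency for the tag-only sample.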

[2] = biological target: T2, ELK1 (Homo sapiens, UniProt P19419 1-428); conditions: protein: recombinant; tags: N-terminal GST; dsDNA, one strand shown
T2 sequence: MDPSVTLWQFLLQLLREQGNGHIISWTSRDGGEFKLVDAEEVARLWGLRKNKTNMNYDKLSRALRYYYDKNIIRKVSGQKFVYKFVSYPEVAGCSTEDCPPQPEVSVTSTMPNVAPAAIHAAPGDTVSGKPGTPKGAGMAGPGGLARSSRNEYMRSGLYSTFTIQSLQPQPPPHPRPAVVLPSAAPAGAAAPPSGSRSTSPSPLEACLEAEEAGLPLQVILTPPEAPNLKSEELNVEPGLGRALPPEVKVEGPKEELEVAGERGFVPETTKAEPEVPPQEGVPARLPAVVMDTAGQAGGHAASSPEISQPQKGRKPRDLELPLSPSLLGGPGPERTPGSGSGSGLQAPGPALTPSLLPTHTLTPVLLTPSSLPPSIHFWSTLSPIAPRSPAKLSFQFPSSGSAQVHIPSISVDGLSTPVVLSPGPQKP
Outline: as §1

[3] = biological target: T3, GABPA (Homo sapiens, UniProt Q06546 1-454); conditions: protein: recombinant; tags: N-terminal GST; dsDNA, one strand shown
T3 sequence: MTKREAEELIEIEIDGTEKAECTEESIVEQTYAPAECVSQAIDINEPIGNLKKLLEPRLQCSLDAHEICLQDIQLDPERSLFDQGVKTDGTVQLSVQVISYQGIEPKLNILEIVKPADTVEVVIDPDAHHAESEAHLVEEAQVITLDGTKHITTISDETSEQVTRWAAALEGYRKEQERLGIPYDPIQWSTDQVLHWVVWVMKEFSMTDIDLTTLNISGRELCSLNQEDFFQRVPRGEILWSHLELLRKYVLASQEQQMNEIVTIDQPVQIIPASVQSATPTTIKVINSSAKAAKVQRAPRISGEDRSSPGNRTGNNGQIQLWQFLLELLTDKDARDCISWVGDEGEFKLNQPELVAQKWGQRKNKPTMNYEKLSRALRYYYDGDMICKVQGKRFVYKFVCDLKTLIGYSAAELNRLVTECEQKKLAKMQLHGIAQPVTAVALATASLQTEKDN
Outline: as §1

[4] = biological target: T4, ERG (Homo sapiens, UniProt P11308 1-479); conditions: protein: recombinant; tags: N-terminal GST; dsDNA, one strand shown
T4 sequence: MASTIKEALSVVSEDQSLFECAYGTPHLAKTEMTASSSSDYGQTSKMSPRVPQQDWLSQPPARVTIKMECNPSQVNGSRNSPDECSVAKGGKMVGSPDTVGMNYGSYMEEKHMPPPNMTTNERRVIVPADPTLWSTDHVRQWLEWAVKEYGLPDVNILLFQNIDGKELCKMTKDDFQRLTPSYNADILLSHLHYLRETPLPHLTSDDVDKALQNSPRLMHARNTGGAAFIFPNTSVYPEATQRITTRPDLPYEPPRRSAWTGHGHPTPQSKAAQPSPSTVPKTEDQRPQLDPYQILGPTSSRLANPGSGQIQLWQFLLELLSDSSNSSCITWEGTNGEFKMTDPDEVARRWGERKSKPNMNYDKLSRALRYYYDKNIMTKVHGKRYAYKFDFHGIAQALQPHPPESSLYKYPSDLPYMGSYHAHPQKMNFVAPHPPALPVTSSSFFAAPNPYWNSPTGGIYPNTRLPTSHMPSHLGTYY
Outline: as §1

[5] = biological target: ELF1 (Homo sapiens, UniProt P32519 1-619); conditions: protein: recombinant; tags: N-terminal GST; dsDNA, one strand shown
Outline: as §1

[6] = biological target: T5, EHF (Homo sapiens, UniProt Q9NZC4 1-300); conditions: protein: recombinant; tags: N-terminal GST; dsDNA, one strand shown
T5 sequence: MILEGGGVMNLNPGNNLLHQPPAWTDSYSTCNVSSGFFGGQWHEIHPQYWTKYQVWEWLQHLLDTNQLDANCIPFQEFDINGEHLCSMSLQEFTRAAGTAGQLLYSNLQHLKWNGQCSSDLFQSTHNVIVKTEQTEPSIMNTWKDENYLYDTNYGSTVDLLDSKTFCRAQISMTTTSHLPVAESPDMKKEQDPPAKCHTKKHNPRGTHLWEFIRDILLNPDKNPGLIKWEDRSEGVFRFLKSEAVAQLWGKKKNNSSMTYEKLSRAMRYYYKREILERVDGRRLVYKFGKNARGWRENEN
Outline: as §1

[7] = biological target: SPI1 (Homo sapiens, UniProt P17947 1-270); conditions: protein: recombinant; tags: N-terminal GST; dsDNA, one strand shown
Outline: as §1

[8] = biological target: SPIB (Homo sapiens, UniProt Q01892 1-262); conditions: protein: recombinant; tags: N-terminal GST; dsDNA, one strand shown
Outline: as §1

[9] = biological target: T6, ELK3 (Homo sapiens, UniProt P41970 1-407); conditions: protein: recombinant; tags: N-terminal GST; dsDNA, one strand shown
T6 sequence: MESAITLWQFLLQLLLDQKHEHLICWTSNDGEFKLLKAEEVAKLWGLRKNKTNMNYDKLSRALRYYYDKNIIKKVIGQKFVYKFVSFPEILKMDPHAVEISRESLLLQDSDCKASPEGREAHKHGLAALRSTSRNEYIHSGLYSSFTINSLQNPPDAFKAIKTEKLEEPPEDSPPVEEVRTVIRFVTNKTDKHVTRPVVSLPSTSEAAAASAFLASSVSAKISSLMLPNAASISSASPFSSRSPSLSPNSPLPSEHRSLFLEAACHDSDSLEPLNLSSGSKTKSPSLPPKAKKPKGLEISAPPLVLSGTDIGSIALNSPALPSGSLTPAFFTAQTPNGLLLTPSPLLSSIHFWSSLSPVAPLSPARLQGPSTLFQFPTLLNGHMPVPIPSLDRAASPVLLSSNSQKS
Outline: as §1

[10] = biological target: T7, FEV (Homo sapiens, UniProt Q99581 1-238); conditions: protein: recombinant; tags: N-terminal GST; dsDNA, one strand shown
T7 sequence: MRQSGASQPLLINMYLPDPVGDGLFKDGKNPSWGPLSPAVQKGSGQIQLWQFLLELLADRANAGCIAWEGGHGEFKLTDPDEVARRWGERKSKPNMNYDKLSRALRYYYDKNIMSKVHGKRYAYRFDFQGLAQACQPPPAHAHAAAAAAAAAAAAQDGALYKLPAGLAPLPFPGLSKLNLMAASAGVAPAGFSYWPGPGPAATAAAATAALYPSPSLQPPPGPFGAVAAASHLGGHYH
Outline: as §1

[11] = biological target: ETV5 (Homo sapiens, UniProt P41161 1-510); conditions: protein: recombinant; tags: N-terminal GST; dsDNA, one strand shown
Outline: as §1

[12] = biological target: HSF1 (Homo sapiens, UniProt Q00613 1-529); conditions: protein: recombinant; tags: N-terminal GST; chain copies: 3; dsDNA, one strand shown
Outline: as §1

[13] = biological target: T8, SPIC (Homo sapiens, UniProt Q8N5J4 1-248); conditions: protein: recombinant; tags: N-terminal GST; dsDNA, one strand shown
T8 sequence: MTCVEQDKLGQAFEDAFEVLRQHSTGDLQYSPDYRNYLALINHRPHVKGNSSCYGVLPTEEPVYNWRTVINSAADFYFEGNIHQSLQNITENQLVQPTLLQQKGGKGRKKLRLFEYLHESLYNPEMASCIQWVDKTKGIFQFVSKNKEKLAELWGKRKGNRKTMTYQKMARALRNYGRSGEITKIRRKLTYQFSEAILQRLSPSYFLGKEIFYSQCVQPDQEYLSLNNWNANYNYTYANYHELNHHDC
Outline: as §1

[14] = biological target: ELF4 (Homo sapiens, UniProt Q99607 1-663); conditions: protein: recombinant; tags: N-terminal GST; dsDNA, one strand shown
Outline: as §1

[15] = biological target: T9, ELK4 (Homo sapiens, UniProt P28324-2 1-405); conditions: protein: recombinant; tags: N-terminal GST; dsDNA, one strand shown
T9 sequence: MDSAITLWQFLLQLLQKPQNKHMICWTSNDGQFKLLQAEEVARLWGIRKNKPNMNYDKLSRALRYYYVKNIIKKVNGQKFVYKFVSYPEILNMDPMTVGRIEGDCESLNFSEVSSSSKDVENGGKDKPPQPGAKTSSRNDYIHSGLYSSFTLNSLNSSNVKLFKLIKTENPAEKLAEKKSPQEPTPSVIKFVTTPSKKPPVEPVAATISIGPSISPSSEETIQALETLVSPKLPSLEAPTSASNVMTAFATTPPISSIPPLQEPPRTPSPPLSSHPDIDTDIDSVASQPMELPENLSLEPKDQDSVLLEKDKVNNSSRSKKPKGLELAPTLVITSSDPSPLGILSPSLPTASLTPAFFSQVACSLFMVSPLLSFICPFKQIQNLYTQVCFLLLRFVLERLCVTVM
Outline: as §1

[16] = biological target: T10, ETV2 (Homo sapiens, UniProt O00321 1-342); conditions: protein: recombinant; tags: N-terminal GST; dsDNA, one strand shown
T10 sequence: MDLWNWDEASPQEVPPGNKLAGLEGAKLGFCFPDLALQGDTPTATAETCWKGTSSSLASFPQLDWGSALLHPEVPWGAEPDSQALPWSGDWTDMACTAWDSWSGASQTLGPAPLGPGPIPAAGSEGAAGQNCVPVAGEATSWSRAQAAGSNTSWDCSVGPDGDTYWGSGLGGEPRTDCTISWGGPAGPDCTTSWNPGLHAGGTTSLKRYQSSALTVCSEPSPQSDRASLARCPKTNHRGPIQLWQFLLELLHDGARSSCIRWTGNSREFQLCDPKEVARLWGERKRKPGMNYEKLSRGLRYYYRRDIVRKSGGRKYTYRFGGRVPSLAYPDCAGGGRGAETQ
Outline: as §1

[17] = biological target: T11, ELF3 (Homo sapiens, UniProt P78545 1-371); conditions: protein: recombinant; tags: N-terminal GST; dsDNA, one strand shown
T11 sequence: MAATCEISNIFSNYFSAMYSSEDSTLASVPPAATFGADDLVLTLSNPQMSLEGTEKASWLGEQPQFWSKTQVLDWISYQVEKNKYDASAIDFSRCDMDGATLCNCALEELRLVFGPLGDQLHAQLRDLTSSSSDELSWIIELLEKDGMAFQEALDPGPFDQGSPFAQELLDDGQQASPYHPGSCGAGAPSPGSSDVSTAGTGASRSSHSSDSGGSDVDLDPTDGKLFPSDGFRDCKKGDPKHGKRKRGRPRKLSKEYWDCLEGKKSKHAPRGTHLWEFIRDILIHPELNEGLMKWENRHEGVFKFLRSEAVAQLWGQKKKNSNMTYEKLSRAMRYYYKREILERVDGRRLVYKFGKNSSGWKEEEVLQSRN
Outline: as §1

[18] = biological target: CRX (Homo sapiens, UniProt O43186 1-299); conditions: protein: recombinant; tags: N-terminal GST; dsDNA, one strand shown
Outline: as §1

[19] = biological target: ETV1 (Homo sapiens, UniProt P50549 1-477); conditions: protein: recombinant; tags: N-terminal GST; dsDNA, one strand shown
Outline: as §1

Sequence of ELF1 (P32519 whole entry): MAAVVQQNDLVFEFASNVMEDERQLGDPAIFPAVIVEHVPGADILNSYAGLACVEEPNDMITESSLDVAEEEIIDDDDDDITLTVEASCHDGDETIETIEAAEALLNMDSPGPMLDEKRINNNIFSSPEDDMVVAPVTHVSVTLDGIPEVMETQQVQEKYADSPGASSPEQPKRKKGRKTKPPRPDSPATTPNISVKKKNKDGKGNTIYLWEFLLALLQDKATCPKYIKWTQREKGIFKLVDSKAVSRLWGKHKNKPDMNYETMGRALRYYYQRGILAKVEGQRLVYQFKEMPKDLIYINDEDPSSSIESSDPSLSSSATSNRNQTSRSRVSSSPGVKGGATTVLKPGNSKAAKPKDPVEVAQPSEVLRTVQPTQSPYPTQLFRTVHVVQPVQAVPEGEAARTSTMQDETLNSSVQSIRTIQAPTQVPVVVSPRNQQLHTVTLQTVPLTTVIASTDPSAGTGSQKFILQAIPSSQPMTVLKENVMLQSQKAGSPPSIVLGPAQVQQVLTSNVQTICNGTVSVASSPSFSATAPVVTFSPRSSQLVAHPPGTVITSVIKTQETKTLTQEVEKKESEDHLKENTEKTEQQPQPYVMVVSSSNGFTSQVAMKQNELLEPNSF
Sequence of ETV5 (P41161 whole entry): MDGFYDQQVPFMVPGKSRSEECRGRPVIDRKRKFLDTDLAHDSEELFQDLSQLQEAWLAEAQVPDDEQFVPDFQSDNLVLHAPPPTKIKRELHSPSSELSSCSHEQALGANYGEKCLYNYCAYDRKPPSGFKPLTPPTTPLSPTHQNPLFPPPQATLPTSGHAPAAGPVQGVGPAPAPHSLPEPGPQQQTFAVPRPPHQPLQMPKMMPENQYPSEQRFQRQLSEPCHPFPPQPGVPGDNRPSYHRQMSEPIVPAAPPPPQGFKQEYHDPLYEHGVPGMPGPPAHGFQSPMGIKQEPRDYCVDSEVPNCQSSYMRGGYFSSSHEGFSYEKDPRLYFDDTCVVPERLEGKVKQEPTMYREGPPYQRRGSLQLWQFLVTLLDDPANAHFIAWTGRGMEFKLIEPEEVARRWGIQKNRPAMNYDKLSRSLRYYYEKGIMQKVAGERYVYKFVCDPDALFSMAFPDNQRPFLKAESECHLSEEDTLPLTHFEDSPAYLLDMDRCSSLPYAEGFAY
Sequence of ETV1 (P50549 whole entry): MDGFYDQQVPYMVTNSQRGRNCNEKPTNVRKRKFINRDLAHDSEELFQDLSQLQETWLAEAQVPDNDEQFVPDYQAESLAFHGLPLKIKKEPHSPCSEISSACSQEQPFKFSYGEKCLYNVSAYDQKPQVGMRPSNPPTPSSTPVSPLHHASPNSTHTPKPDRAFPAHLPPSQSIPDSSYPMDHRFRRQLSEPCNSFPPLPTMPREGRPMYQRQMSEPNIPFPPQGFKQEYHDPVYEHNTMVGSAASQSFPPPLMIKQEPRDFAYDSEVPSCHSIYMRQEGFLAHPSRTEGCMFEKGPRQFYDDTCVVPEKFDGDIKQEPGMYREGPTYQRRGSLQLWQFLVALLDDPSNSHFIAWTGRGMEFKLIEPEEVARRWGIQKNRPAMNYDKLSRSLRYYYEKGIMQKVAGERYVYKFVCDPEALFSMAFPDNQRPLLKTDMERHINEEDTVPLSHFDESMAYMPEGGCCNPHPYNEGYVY
Sequence of CRX (O43186 whole entry): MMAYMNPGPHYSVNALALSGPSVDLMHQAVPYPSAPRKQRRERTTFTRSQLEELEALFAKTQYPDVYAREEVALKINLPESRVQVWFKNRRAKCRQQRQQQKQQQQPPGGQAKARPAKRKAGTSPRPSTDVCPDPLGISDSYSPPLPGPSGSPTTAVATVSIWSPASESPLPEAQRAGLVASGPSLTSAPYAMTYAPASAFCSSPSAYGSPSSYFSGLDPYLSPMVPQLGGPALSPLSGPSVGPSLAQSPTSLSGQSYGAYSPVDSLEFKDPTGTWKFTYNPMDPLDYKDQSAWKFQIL
Sequence of SPIB (Q01892 whole entry): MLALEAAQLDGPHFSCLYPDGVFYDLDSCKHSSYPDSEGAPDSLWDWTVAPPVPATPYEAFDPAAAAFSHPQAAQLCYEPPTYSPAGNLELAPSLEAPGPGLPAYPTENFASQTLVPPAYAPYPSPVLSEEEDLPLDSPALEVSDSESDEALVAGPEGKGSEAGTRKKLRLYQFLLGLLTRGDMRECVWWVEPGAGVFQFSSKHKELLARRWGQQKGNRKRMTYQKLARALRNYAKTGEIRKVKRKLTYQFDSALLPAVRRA
Sequence of HSF1 (Q00613 whole entry): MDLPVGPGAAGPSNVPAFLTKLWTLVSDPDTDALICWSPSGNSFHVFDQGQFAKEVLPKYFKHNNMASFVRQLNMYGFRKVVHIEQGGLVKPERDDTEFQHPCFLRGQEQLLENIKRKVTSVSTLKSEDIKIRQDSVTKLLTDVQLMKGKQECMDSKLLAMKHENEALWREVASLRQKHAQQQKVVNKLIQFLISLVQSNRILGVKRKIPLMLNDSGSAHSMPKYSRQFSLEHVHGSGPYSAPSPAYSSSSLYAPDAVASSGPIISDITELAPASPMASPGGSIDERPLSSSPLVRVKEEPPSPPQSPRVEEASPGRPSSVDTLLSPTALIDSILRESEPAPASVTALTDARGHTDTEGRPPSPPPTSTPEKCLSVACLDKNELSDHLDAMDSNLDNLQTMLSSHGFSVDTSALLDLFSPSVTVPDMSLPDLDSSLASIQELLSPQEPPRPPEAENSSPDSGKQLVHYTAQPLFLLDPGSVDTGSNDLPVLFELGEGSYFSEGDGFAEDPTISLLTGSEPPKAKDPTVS
Sequence of ELF4 (Q99607 whole entry): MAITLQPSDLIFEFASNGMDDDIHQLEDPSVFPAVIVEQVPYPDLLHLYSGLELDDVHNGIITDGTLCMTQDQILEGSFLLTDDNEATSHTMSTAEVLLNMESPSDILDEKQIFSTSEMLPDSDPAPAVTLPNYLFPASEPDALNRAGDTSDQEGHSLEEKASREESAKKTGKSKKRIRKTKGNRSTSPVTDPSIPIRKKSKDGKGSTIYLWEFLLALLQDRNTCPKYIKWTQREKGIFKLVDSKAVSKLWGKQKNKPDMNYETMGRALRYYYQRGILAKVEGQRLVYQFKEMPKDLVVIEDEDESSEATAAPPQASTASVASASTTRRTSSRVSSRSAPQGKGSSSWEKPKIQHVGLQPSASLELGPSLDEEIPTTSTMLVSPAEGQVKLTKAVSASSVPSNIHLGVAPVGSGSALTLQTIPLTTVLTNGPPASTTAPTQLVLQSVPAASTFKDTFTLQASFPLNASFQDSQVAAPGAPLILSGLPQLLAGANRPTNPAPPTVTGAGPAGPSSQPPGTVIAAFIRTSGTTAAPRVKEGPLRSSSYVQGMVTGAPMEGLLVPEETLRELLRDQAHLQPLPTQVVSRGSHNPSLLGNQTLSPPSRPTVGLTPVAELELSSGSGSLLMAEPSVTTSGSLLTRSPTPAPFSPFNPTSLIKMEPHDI

## AACGAT
[1]
  binding signal: 1.28 fold enrichment (6-mer frequency, TF over GST control)
[2]
  binding signal: 1.16 fold enrichment (6-mer frequency, TF over GST control)
[3]
  binding signal: 1.13 fold enrichment (6-mer frequency, TF over GST control)
[4]
  binding signal: 1.21 fold enrichment (6-mer frequency, TF over GST control)
[5]
  binding signal: 1.24 fold enrichment (6-mer frequency, TF over GST control)
[6]
  binding signal: 1.17 fold enrichment (6-mer frequency, TF over GST control)
[7]
  binding signal: 1.17 fold enrichment (6-mer frequency, TF over GST control)
[8]
  binding signal: 1.21 fold enrichment (6-mer frequency, TF over GST control)
[9]
  binding signal: 1.24 fold enrichment (6-mer frequency, TF over GST control)
[10]
  binding signal: 1.15 fold enrichment (6-mer frequency, TF over GST control)
[11]
  binding signal: 1.22 fold enrichment (6-mer frequency, TF over GST control)
[12]
  binding signal: 1.32 fold enrichment (6-mer frequency, TF over GST control)
[13]
  binding signal: 1.19 fold enrichment (6-mer frequency, TF over GST control)
[14]
  binding signal: 1.17 fold enrichment (6-mer frequency, TF over GST control)
[15]
  binding signal: 1.15 fold enrichment (6-mer frequency, TF over GST control)
[16]
  binding signal: 1.35 fold enrichment (6-mer frequency, TF over GST control)
[17]
  binding signal: 1.08 fold enrichment (6-mer frequency, TF over GST control)
[18]
  binding signal: 1.38 fold enrichment (6-mer frequency, TF over GST control)
[19]
  binding signal: 1.19 fold enrichment (6-mer frequency, TF over GST control)
